# Rows were chosen to be rich in hits. Some 2.5% of all compounds tested hit in one or more screens of this group.
# Cruzain inh Det = inhibitors of Trypanosoma cruzi cruzain with detergent; P25779; purified cruzain, Z-FR-AMC fluorescence, 0.01% Triton; Potency, µM, without a hit: max response, negative = inhibition, actives largely listed as inhibitors; 0.43% of 200,000 active;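 further: plate controls were neutral wells for no effect and buffer without enzyme for full effect; nearly all actives have a fitted effect of over 40% in size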
# Target sequence (P25779 123-467 limits assumed): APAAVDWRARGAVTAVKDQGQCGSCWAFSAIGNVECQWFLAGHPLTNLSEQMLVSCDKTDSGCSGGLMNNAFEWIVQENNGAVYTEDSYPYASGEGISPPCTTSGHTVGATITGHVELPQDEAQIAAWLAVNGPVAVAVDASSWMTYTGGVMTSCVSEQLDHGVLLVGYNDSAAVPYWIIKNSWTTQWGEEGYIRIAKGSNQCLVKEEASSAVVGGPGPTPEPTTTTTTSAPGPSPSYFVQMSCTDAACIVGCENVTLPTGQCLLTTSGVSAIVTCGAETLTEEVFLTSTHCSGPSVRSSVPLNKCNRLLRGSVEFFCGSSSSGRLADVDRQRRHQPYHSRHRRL
#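 Cysteine protease activity tested under reducing, mildly acidic conditions (100 mM sodium acetate pH 5.5, 5 mM DTT) plus 0.01% Triton X-100. Cruzain 1.5 nM; substrate Z-FR-AMC 2 uM; 15 min compound preincubation at room temperature.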
# Cruzain noTriton = cruzain (T. cruzi) inhibition without detergent; Potency, µM, without a hit: max response, negative = inhibition, usual class: inhibitors; 2.3% of 200,000 active; purified cruzain, Z-FR-AMC fluorescence, no detergent;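 further: plate controls were enzyme without inhibitor for no effect and buffer without enzyme for full effect; nearly all actives have a fitted effect of over 40% in size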
#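 Purified cruzain at 1.5 nM, pre-incubated 15 min with compound at room temperature in 100 mM sodium acetate pH 5.5, 5 mM DTT, 0.00005% Triton X-100. Reaction started with 2 uM Z-FR-AMC; AMC fluorescence increase over 60 s gives rate.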
# * hit, by the source's call; ? = inconclusive. The call rests on the fitted dose curve; in most records, active means well fitted curve in the direction sought with a large enough effect; inconclusive means small, poorly fitted or top-dose-only effect, or another doubt; inactive means no such curve, though single readings can be large; an effect the other way counts as inactive or inconclusive. Potency means the concentration at half of the fitted maximal effect.
SMILES,Cruzain inh Det,Cruzain noTriton
CSc1cc(-c2ccccc2)n(Cc2ccc(Cl)cc2Cl)c(=O)c1C#N,4.5%,25.1µM*
O=[N+]([O-])c1ccccc1C1Nc2cccc3cccc(c23)N1,-3.1%,?
N#C/C(=C\c1ccc(N2CCCCC2)c([N+](=O)[O-])c1)c1nn(-c2ccccc2)c(N)c1C#N,-3.8%,20µM*
Cc1cccc(-c2nc3c(cnn3-c3ccccc3)c(=O)n2-c2ccc(Br)cc2)c1,-11.3%,-8.6%
N#Cc1ccc(CSc2nnc(NC(=O)C3CCCO3)s2)cc1 (centres undefined),-2.0%,-6.1%
Cc1onc(-c2c(F)cccc2Cl)c1C(=O)Nc1sc2c(c1C(N)=O)CCC2,-15.3%,?
NC(=O)Cn1c(=O)n(-c2ccc(F)c(Cl)c2)c(=O)c2sc3ccccc3c21,8.6%,4.1%
O=C(Nc1ccc2c(c1)CCC2)c1cc(S(=O)(=O)N2CCN(c3ccccc3)CC2)ccc1Cl,0.6%,3.98µM*
O=C(N/N=C/c1ccncc1)c1cc2c(ccc3ccccc32)o1,-6.1%,-0.6%
C[C@]12CC[C@H](O)CC1=CC[C@H]1[C@@H]2CC[C@@]2(C)C(N(CCO)CCO)CC[C@@H]12 (some centres undefined),9.7%,-4.3%
Cc1cc(C)c2c(n1)SCCN2C(=O)Nc1ccc(C(=O)Nc2cc(Cl)ccc2C)cc1,-6.4%,?
Cc1ccc(C)c(NC(=O)c2cc(S(=O)(=O)N3CCc4ccccc4C3)ccc2F)c1,1.7%,-3.0%
CCOC(=O)/C(=C\C=C\c1ccccc1)NC(=O)c1ccccc1,-24.8%,-19.4%
COc1ccc(NC(=O)c2nn(C34CC5CC(CC(C5)C3)C4)cc2[N+](=O)[O-])cc1,-4.1%,-0.9%
COc1ccc(NC(=O)[C@@H]2[C@@H]3C(=O)N(C4CCCCC4)C(=O)[C@@H]3C3c4ccccc4C=CN32)cc1 (some centres undefined),-1.9%,15.8µM*
CCOc1ccc(-n2cc(C(=O)Nc3ccccc3OCC)c3cc(OC)c(OC)cc3c2=O)cc1,2.0%,6.2%
O=C(/C=C/c1ccco1)NC(=S)Nc1nc(-c2ccc(Cl)cc2)cs1,-2.2%,5.01µM*
CCOC(=O)c1sc(NC(=O)CSc2nc3c(c(-c4ccc(OC)cc4)c2C#N)CCCC3)c(C#N)c1C,9.7%,3.16µM*
CC1=C(C(=O)Nc2ccccc2C)C(c2ccncc2)n2nc(SCc3ccccc3)nc2N1 (centres undefined),0.4%,-15.8%
Cc1ccc2cc(CN(Cc3cccs3)Cc3nnnn3C(C)(C)C)c3nnnn3c2c1,-3.4%,-5.2%
Cc1ccc2c(c1)c(=O)c1c3n2CCN(C(=O)CCl)C3CC1 (centres undefined),15.8µM*,-21.6%
CCOc1cc(C2c3c(oc4ccccc4c3=O)C(=O)N2Cc2ccccc2Cl)ccc1O (centres undefined),-1.9%,10.4%
NCC1O[C@@H](O[C@@H]2C(O)[C@H](O[C@H]3OC(CO)C(O)C(N)C3O)[C@@H](N)C[C@H]2N)C(N)C(O)C1O (some centres undefined),2.8%,1.4%
COc1ccccc1N1CCN(S(=O)(=O)c2ccc(F)c(C(=O)Nc3ccc(Cl)cc3C(F)(F)F)c2)CC1,0.5%,?
COc1ccc(-c2nc(-c3ccccc3)oc2Nc2ccccc2C)cc1,-1.2%,-12.7%
SMILES,Cruzain inh Det,Cruzain noTriton
NC(=O)Cn1c(=O)n(Cc2ccco2)c(=O)c2c3c(sc21)CCCCC3,-3.4%,6.5%
COc1ccc(-n2c(=O)c(CCc3ccccc3)nc3cnc(N4CCNCC4)nc32)cc1,-6.8%,-11.4%
COc1ccc2c(c1)C(=O)[C@@H](OC(=O)Nc1ccc(C)c(Br)c1)[C@H](c1ccc(OC)c(Br)c1)O2,1.3%,25.1µM*
COc1cc2oc(=O)cc(-c3cccc(-c4ccc(C(C)=O)cc4)c3)c2c(OC)c1OC,1.5%,19.2%
O=C(/C=C\c1ccco1)Nc1nc(-c2ccccc2)cs1,0.6%,10.2%
CCNc1oc(-c2cccc3ccccc23)nc1C#N,2.8%,10.7%
CCCOc1ccc(/C=C/C(=O)Nc2ccc([N+](=O)[O-])cc2)cc1,-10.9%,-27.0%
Cc1ccc2sc(NC(=O)CN3C(=O)CCC3=O)nc2c1C,-2.7%,0.8%
CC(Oc1ccc(Cl)cc1Cl)C(=O)Nc1ccc(S(=O)(=O)Nc2cnc3ccccc3n2)cc1 (centres undefined),22.4µM*,-1.6%
O=C1/C(=C/c2ccccc2)NC(=S)N1C(c1ccccc1)c1ccccc1,-3.4%,20µM*
CCOc1ccc(CNC(=O)COc2cc(=O)n(C)c3ccccc23)cc1,0.2%,19.9%
COc1ccc(Cl)cc1NC(=O)CN1c2ccccc2S(=O)(=O)c2ccccc21,-8.8%,20µM*
CCNc1nc(SC)nc(N(C#N)CC(=O)OC)n1,14.1µM*,12.6µM*
O=C(Nc1ccc2ccccc2c1)c1nn(C23CC4CC(CC(C4)C2)C3)cc1Br,4.2%,10µM*
c1ccc2c(N3CCNCC3)nc(-c3ccc4c(c3)OCO4)nc2c1,-0.1%,-6.0%
Cc1ccc(/C(N)=N/OC(=O)c2cc(-c3ccccc3)nc3ccccc23)cc1,-3.3%,-16.6%
O=C(NCc1ccccc1)c1ccc2nccnc2c1,1.3%,9.6%
Cc1cc(C)cc(NC(=O)C2CCN(c3cc(C)nc4c(-c5ccc(Cl)cc5)c(C)nn34)CC2)c1,0.6%,2.9%
Cc1ccc2c(c1)cc1c(=O)n(CC(=O)NC3CCCCC3)nc(C)n12,-0.2%,5.7%
CCCn1c(-c2ccc(F)cc2)nc2c(NCCN(CC)CC)nc(C)nc21,0.3%,-7.1%
Cc1ccc(O)c(C(=O)c2cnc3c(c2)CN(C)C(=O)N3)c1,-3.8%,-11.6%
Cc1cc(Cl)ccc1OC(C)C(=O)Nc1ccc(S(=O)(=O)Nc2cnc3ccccc3n2)cc1 (centres undefined),25.1µM*,?
O=C(Nc1ccc(N2CCOCC2)cc1)c1ccc2nc(-c3ccco3)c(-c3ccco3)nc2c1,-5.7%,-3.5%
CCCn1c2ccccc2c2nnc(SC(CC)C(=O)Nc3sc4c(c3C#N)CCCC4)nc21 (centres undefined),-0.4%,10µM*
CC(=O)c1ccc2c(c1)C1C(Cl)C(Sc3ccccc3[N+](=O)[O-])CC1C(c1ccccc1)N2 (centres undefined),-6.1%,3.98µM*
SMILES,Cruzain inh Det,Cruzain noTriton
Cc1cccc(CNc2nc(-c3ccccc3CN(C)C)nc3ccccc23)c1,2.6%,7.4%
O=C1CN(C(=O)COC(=O)CNC(=O)c2ccccc2)c2ccccc2N1,?,15.8µM*
COC(=O)c1sccc1NC(=O)/C=C/c1ccc(Cl)cc1,-2.4%,2.6%
COC(=O)c1oc2ccc(Br)cc2c1NC(=O)c1ccccc1,2.2%,12.6µM*
Cc1ccccc1N1C(=O)CC(Sc2nnc(-c3ccccc3)o2)C1=O (centres undefined),-3.2%,3.1%
COc1ccc(-n2cc(C(=O)NCCc3ccc(C)cc3)c3ccccc3c2=O)cc1,-4.9%,25.1µM*
CCCSc1nc(-c2ccc(OC)cc2)cc(-c2ccccc2OC)c1C#N,1.6%,-4.5%
Cc1ccc(S(=O)(=O)N/N=C/c2ccc(OCC(=O)Nc3ccccc3Cl)cc2)cc1,-0.2%,25.1µM*
Cc1ccccc1CCNC(=O)c1cc2cc(S(=O)(=O)N3CCCCC3)ccc2n1C,-0.1%,-8.8%
